TDP-43 yeast inh: TDP-43 toxicity inhibition in yeast | TDP-43 expressing yeast growth rescue, BacTiter-Glo, 24 h | Potency, µM (highest dose often 46.1 µM), inactives show at the top dose growth rescue (activation), most hits filed as activators | actives 1.8% (n = 410,000); further: % of control where 0% means no effect; nearly all actives have a fitted effect of over 50% in size
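In this qHTS, compounds that restore growth of yeast expressing TDP-43 appear as activators. Cells (OD600=0.02, galactose medium, raffinose-pregrown) are incubated with compound 24 hr at 30 deg C and growth is quantified by BacTiter-Glo.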
aSyn rescue: rescues yeast growth from alpha-synuclein toxicity; Yeast expressing alpha-synuclein, growth rescue, BacTiter-Glo, 24 h; Potency, µM (highest dose often 46.1 µM), for inactives: at the highest dose growth rescue (activation), most hits filed as activators; actives 0.14% (n = 370,000); further: % of control where 0% means no effect; nearly all actives have a fitted effect of over 65% in size
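Galactose-induced alpha-syn yeast (OD600=0.02, raffinose-pregrown) + pinned cpd, 24 hr, 30 deg C; growth by BacTiter-Glo luminescence. Growth restoration scores as activation.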
PTAP TSG101 blk: blocks PTAP/TSG101 interaction to inhibit HIV-1 budding. Fluorescence polarization, FITC-PTAP peptide / Tsg101 binding. Potency, µM (titrated, usually from 115 µM), inactives show top-dose activity change, negative = inhibition, most hits filed as inhibitors. 340,000 tested, under 10 active. AID 493005; active means well fitted inhibition curve with a large enough effect in the main read-out, with a control signal flat, not every such curve was filed as active; inconclusive means small, poorly fitted or top-dose-only effect, or effect the other way, or a change in a side signal; inactive means no such curve, though single readings can be large or run the other way; further: % of control where 0% means no effect
Target sequence (Q99816 whole entry, looked up): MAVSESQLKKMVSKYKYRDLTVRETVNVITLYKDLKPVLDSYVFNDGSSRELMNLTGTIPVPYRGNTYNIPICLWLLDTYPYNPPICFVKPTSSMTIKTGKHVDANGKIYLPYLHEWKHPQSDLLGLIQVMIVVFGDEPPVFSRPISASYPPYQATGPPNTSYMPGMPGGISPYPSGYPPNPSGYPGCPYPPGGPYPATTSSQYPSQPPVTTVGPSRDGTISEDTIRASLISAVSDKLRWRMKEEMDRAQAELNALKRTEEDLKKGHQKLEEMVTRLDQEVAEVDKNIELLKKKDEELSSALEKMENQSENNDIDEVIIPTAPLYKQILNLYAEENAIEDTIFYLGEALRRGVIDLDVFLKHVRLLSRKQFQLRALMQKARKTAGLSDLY
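FP read-out: FITC-PTAP peptide, 50 nM final, binding Tsg101 binding domain, 10 uM final; 20 min, r.t.; 10 mM HEPES pH 7.5, 0.15 M NaCl, 0.01% Tween 20, 3 mM EDTA, 0.1 mM TCEP.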
FUS suppressor: suppressors of FUS proteinopathy in yeast; S. cerevisiae FUS-expressing, growth rescue, OD600, 24 h; Potency, µM (highest dose often 76.6 µM), hits mostly activators; actives 0.24% (n = 390,000); AID 1347120;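 further: plate controls were DMSO vehicle for no effect and reference control for full effect; nearly all actives have a fitted effect of over 55% in size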
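Read-out: OD at 600 nm after 24hr at 30C, reporting rescue of FUS-induced yeast toxicity. Cells at OD 0.005 in galactose (2%) minimal medium; compounds tested in a dilution series; CP55940 titration from 92uM final as control.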
Abeta rescue: compounds reversing amyloid beta toxicity in yeast; yeast expressing A-beta42, growth rescue, OD600, 48 h; response scale: 0% DMSO, 100% iron-clioquinol control; Potency, µM (titrated, usually from 46.1 µM), most hits filed as activators; actives 0.063% (n = 410,000); further: nearly all actives have a fitted effect of over 55% in size
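Yeast growth medium received pinned compounds, then yeast cells expressing toxic A-beta were added; plates incubated at 30 C for 48 hr. Growth read as absorbance at 600 nm, normalized to DMSO and equimolar FeCl3 plus clioquinol controls.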
Numbers without * were called inactive; i = inactive; ? = inconclusive; . = no result shown. Rows were chosen to be rich in hits. Some 2.1% of all compounds tested hit in one or more screens of this group. Unless noted, the call rests on the fitted dose curve; in most records, active means well fitted curve in the direction sought with a large enough effect; inconclusive means small, poorly fitted or top-dose-only effect, or another doubt; inactive means no such curve, though single readings can be large; an effect the other way counts as inactive or inconclusive. Potency means the concentration at half of the fitted maximal effect.

SMILES	TDP-43 yeast inh	aSyn rescue	PTAP TSG101 blk	FUS suppressor	Abeta rescue
Cc1c(C(=O)N2CCN(c3cccc(Cl)c3)CC2)cccc1[N+](=O)[O-]	22µM*	23%	-3%	i	?
O=C(CCc1ccccc1)NCc1nc2cccnc2n1Cc1ccc(F)cc1	17%	.	.	i	i
CCOc1cccc(NC(=O)C2CC(=O)N(C)C(=Nc3ccccc3)S2)c1 (centres undefined)	?	20µM*	-5%	i	?
COc1ccc(-c2nc(NC(=O)Cn3ccc(C(F)(F)F)n3)sc2C)cc1	35µM*	-6%	0%	i	i
Cc1ccc(C(C)C)c(OCc2ccc(C(=O)N/N=C/c3cccc(O)c3O)cc2)c1	13µM*	13µM*	0%	i	?
COc1ccccc1CNc1ccc(-c2nc(C(C)C)no2)cc1[N+](=O)[O-]	10%	.	.	i	i
Cc1cccc(N2C(=O)C(Oc3ccc(Cl)cc3Cl)C2C=O)c1C (centres undefined)	16µM*	-51%	-1%	.	i
Cc1cc(Nc2ccc(C)c(Cl)c2)n2nc(Cc3ccccc3)nc2n1	22µM*	.	.	i	i
COc1ccccc1-c1cc(C(F)(F)F)nc(S(C)(=O)=O)n1	35µM*	-22%	-1%	i	i
COc1ccccc1OCC(=O)NNC(=S)NC(=O)c1ccco1	29%	?	0%	i	7.9µM*
O=C(NCC(c1ccc(Cl)cc1)N1CCCCC1)c1ccccc1 (centres undefined)	18%	.	.	i	i
COc1ccc(CC(=O)NC(=S)Nc2cccc(C)c2)cc1	-6%	18%	0%	i	i
CC(C)c1ccccc1NC(=O)Nc1nnc([C@H]2C[C@H](O)[C@@H](CO)O2)s1	6%	3%	.	i	i
Fc1ccc(C2=CSC3=NCCN23)cc1	-3%	-4%	-1%	i	i
CC(Cc1cccs1)NC(=O)Nc1ccc(Cl)cc1 (centres undefined)	22µM*	-13%	0%	i	i
COc1ccc(NC(=O)c2c(N)c(C(=O)c3ccc(C)cc3)n3ccccc23)cc1OC	7%	.	.	i	i
CC(C)(C)NC(=O)C(c1ccc(C(F)(F)F)cc1)n1c(=O)c(-c2cc3ccccc3[nH]2)nc2ccccc21 (centres undefined)	?	7.1µM*	.	i	?
COc1ccc(-c2nc(CCNS(=O)(=O)c3ccc4c(c3)OCCO4)cs2)cc1	13µM*	-16%	-2%	i	i
O=C1CC(c2ccccc2)Cc2[nH]c(=O)c(-c3nc(-c4ccc(F)cc4)cs3)cc21 (centres undefined)	-2%	4%	.	i	i
Cc1cc2ccccc2n1CCNC(=O)c1cccc(Br)c1	?	.	.	i	i
CC(C)CCNC(=O)/C=C/c1ccc(Br)cc1	22µM*	-10%	-1%	.	i
Oc1ccc(N=Cc2ccc(OCc3ccccc3)cc2)cc1	25µM*	2%	1%	i	i
Cn1ccc2c(-c3ccc(C(C)(C)C)cc3)cc3c(c21)C1CCC3C1 (centres undefined)	12%	-6%	.	i	i
COc1ccc(C)cc1S(=O)(=O)Nc1ccc(F)c(Cl)c1	18µM*	4%	-2%	i	i
CC1(C(=O)NS(=O)(=O)C2CC2)CCN(C(=O)C2(c3ccc(Cl)cc3)CCCC2)C1 (centres undefined)	-5%	4%	.	i	i
SMILES	TDP-43 yeast inh	aSyn rescue	PTAP TSG101 blk	FUS suppressor	Abeta rescue
Cc1c(C(=O)N(C)Cc2ccc(F)cc2)sc(=O)n1Cc1ccc(Cl)c(Cl)c1	22µM*	?	.	i	?
COc1ccc(NC(=O)CN(C)C(=O)c2cccc(S(=O)(=O)N3CCN(c4ccc(F)cc4)CC3)c2)cc1	1%	-2%	-4%	22µM*	i
Cn1c(=O)c2[nH]c(N=NN3CCCCC3)nc2n(C)c1=O	-13%	-11%	-3%	i	i
CC(=O)CC1c2ccccc2C=C(c2ccsc2)N1c1ccc(-c2cccs2)cc1 (centres undefined)	18%	6%	.	i	i
COc1cc(C(=O)Oc2c(Sc3ccc(C)cc3)c(C)nn2-c2ccccc2)cc(OC)c1OC	22µM*	.	.	i	i
Cc1cccc(-c2nc(SCC(=O)Nc3ccc4c(c3)OCCO4)c(-c3ccccc3)[nH]2)c1	35µM*	.	.	?	i
O=C(Nc1cccc2[nH]c([C@H]3C[C@H](O)[C@@H](CO)O3)nc12)NC(c1ccccc1)c1ccccc1	7%	4%	.	i	i
Cc1ccc2c(C)c(C(=O)N3CCN(C4CCS(=O)(=O)C4)CC3)oc2c1C (centres undefined)	5%	1%	0%	i	i
CSc1oc(-c2ccc(F)cc2)nc1S(=O)(=O)c1ccccc1	-8%	0%	-3%	i	i
Cc1cc(Cl)ccc1OCC(=O)Nc1c(Cl)ccc2nsnc12	2%	-4%	.	i	i
COc1ccc(/C(N)=N/OC(=O)CC2CCCCC2)cc1OC	22µM*	1%	-2%	?	i
Cc1ccccc1Cc1c(C)nc2nc(SCC(=O)N(C)c3ccccc3)nn2c1C	12%	.	.	i	i
O=C(CSc1ncnc2sc3c(c12)CCCC3)c1ccccc1	-2%	-8%	-2%	i	i
O=C(Nc1cccc(-c2nc3ccccc3s2)c1)C1=COCCO1	20µM*	-1%	-6%	.	i
Cc1ccc(CC2(C)C(=O)Nc3c(Cl)ccc(Cl)c32)cc1 (centres undefined)	0%	18µM*	.	i	i
Cc1ccccc1C(=O)OCn1nnc2ccccc2c1=O	14µM*	25%	-3%	i	i
COc1ccc(NC(=O)c2c(NCc3cccc(F)c3)sc3c2CCC3)c(OC)c1	13%	.	.	?	i
CC1=C(C(=O)Nc2cccnc2)C(c2ccccc2)n2nc(SCc3ccccc3)nc2N1 (centres undefined)	10%	.	.	i	i
CCN1CCN(C(=O)c2ccc3c(c2)N(Cc2ccc(Cl)cc2)C(=O)c2ccccc2S3(=O)=O)CC1	11%	.	.	i	i
COc1ccc(CN(Cc2ccco2)C(=O)COc2ccccc2OC)cc1	22%	.	.	i	i
CCCN1C(=O)/C(=C/c2ccc(C)s2)NC1=S	11µM*	-8%	-18%	i	i
Cc1cc(NC(=O)c2ccc(Cl)cc2Cl)n(-c2ccccc2)n1	20µM*	-5%	-2%	i	i
O=C(Cc1ccc(F)cc1)OCN1C(=O)c2ccccc2C1=O	?	12%	-1%	i	i
CCC(=O)N1N=C(c2ccc(C)o2)CC1c1ccc(Br)cc1 (centres undefined)	18µM*	20%	0%	.	i
O=[N+]([O-])c1nn(-c2ccc3c(c2)OCCO3)n(O)c1=NCCCO	1%	0%	-4%	i	i
